{
  "source": "PubChem BioAssay AID588763",
  "about": "(NMMLSC, 2011)",
  "biological_target": "Beta-2 adrenergic receptor (Homo sapiens) (UniProt P07550)",
  "sequence (P07550 whole entry, looked up)": "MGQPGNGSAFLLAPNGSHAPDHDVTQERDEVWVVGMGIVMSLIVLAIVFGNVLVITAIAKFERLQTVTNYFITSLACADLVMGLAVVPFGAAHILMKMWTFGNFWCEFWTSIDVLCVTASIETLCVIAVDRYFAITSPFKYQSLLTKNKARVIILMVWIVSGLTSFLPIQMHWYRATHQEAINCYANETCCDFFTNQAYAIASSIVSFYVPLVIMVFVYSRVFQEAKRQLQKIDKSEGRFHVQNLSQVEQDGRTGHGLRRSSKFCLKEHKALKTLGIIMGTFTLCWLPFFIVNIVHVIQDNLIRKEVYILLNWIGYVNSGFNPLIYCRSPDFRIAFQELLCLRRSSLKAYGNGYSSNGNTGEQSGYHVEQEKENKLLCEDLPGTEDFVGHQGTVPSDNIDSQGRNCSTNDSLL",
  "assay": "ADRB2 activation measured by internalization – cell-based, FAP fluorogen, flow cytometry, cherry pick 1, dose response (AID 588763)",
  "note": "Potency and affinity values are given separately. Values without a mark were called inactive. Entries that show only a call come without a potency. The source made the active and inactive calls. The rule behind the calls is not given here.",
  "data": [
    {"compound": "COc1ccccc1CCC(=O)Nc1cccc(S(=O)(=O)N2CCCCCC2)c1", "values": [
      {"measurement": "outcome", "value": "inactive"}
    ]},
    {"compound": "O=C(c1ccc(-c2nnc(Nc3ccccc3)c3ccccc23)cc1)N1C[C@H]2C[C@H](C1)c1cccc(=O)n1C2", "values": [
      {"measurement": "outcome", "value": "inactive"}
    ]},
    {"compound": "CCC(NC(=O)c1cc(COc2cncc(Cl)c2)on1)c1ccc(C)cc1", "note": "(stereo not drawn)", "values": [
      {"measurement": "outcome", "value": "inactive"}
    ]},
    {"compound": "Cc1ccc(OCC(O)Cn2c(=N)n(Cc3ccccc3)c3ccccc32)cc1", "note": "(stereo not drawn)", "values": [
      {"measurement": "outcome", "value": "inactive"}
    ]},
    {"compound": "COc1ccc(OC)c(S(=O)(=O)N(C)CC(=O)N2CCN(c3ccccc3)CC2)c1", "values": [
      {"measurement": "outcome", "value": "inactive"}
    ]},
    {"compound": "COc1ccc(-n2nc3c(N4CCC(C(=O)NCc5cccc(C)c5)CC4)nnc(C)c3c2C)cc1", "values": [
      {"measurement": "outcome", "value": "inactive"}
    ]},
    {"compound": "CN(CC(=O)N1CCN(c2ccc(F)cc2)CC1)S(=O)(=O)c1ccc(F)cc1", "values": [
      {"measurement": "outcome", "value": "inactive"}
    ]},
    {"compound": "COc1ccc(Cl)cc1NC(=O)COc1ccc(S(=O)(=O)N2CCOCC2)cc1C", "values": [
      {"measurement": "outcome", "value": "inactive"}
    ]},
    {"compound": "O=C(Nc1ccc(NC(=O)c2ccccc2F)cc1)c1cccs1", "values": [
      {"measurement": "outcome", "value": "inactive"}
    ]},
    {"compound": "O=C(CCn1c(=O)[nH]c2ccsc2c1=O)NCc1ccc(F)cc1", "values": [
      {"measurement": "outcome", "value": "inactive"}
    ]},
    {"compound": "O=C(c1ccc(OC2CCN(Cc3cccc(OCCO)c3)CC2)cc1)N1CCCC1", "values": [
      {"measurement": "outcome", "value": "inactive"}
    ]},
    {"compound": "O=C(CSc1ccc(Cl)cc1)Nc1ccccc1N1CCN(C(=O)c2ccccc2)CC1", "values": [
      {"measurement": "outcome", "value": "inactive"}
    ]},
    {"compound": "Cc1cc(S(=O)(=O)N2CCOCC2)ccc1OCC(=O)Nc1cccc(C(F)(F)F)c1", "values": [
      {"measurement": "outcome", "value": "inactive"}
    ]},
    {"compound": "CN(C)c1ccc(-c2nnn(CC(=O)Nc3ccccc3N3CCOCC3)n2)cc1", "values": [
      {"measurement": "outcome", "value": "inactive"}
    ]},
    {"compound": "O=C(Nc1ccc(-c2cccc(F)c2)cc1)C1CCCN(Cc2ccccn2)C1", "note": "(stereo not drawn)", "values": [
      {"measurement": "outcome", "value": "inactive"}
    ]},
    {"compound": "O=C(c1cc2c(ccc3ccccc32)o1)N1CCN(c2ncc(C(F)(F)F)cc2Cl)CC1", "values": [
      {"measurement": "outcome", "value": "inactive"}
    ]},
    {"compound": "CC(=O)Nc1ccc(CN2CCC(Oc3ccc(C(=O)N4CCCC4)cc3)CC2)cc1", "values": [
      {"measurement": "outcome", "value": "inactive"}
    ]},
    {"compound": "COc1ccccc1C(=O)Nc1ccc2oc(-c3ccc(F)cc3)nc2c1", "values": [
      {"measurement": "outcome", "value": "inactive"}
    ]},
    {"compound": "COc1ccc(N2CCN(C(=O)CN(C)S(=O)(=O)c3cc(C)ccc3OC)CC2)cc1", "values": [
      {"measurement": "outcome", "value": "inactive"}
    ]},
    {"compound": "COc1ccc(OC)c(NC(=O)c2sc3nc(C)cc(C)c3c2N)c1", "values": [
      {"measurement": "activation (receptor internalization)", "value": "0.987% [at 1.22 µM]"}
    ]},
    {"compound": "COc1ccc(C(CCNCc2ccc(OC(C)C)cc2)c2ccccc2OC)cc1", "note": "(stereo not drawn)", "values": [
      {"measurement": "outcome", "value": "inactive"}
    ]},
    {"compound": "COc1ccc(S(=O)(=O)N(C)CC(=O)N2CCN(c3ccccc3)CC2)cc1", "values": [
      {"measurement": "outcome", "value": "inactive"}
    ]},
    {"compound": "Cc1ccc(C(=O)c2cc([N+](=O)[O-])ccc2N2CCCCC2)c(C)c1", "values": [
      {"measurement": "outcome", "value": "inactive"}
    ]},
    {"compound": "COc1ccc(NC(=O)Cn2nnc(-c3ccc(CN4CCOCC4)cc3)n2)c(OC)c1", "values": [
      {"measurement": "outcome", "value": "inactive"}
    ]},
    {"compound": "COc1ccc(OC)c(S(=O)(=O)N(C)CC(=O)N2CCN(c3cccc(Cl)c3)CC2)c1", "values": [
      {"measurement": "outcome", "value": "inactive"}
    ]},
    {"compound": "CC1CCCN(C(=O)C(C)Sc2nc(-c3ccccc3)cc(C(F)(F)F)n2)C1", "note": "(stereo not drawn)", "values": [
      {"measurement": "outcome", "value": "inactive"}
    ]},
    {"compound": "Cc1cccc(CN2CCC(Oc3ccc(C(=O)N4CCCCC4)cc3)CC2)c1", "values": [
      {"measurement": "outcome", "value": "inactive"}
    ]},
    {"compound": "COc1cccc(-c2ccc(NC(=O)C3CCCN(Cc4cnn(C(C)C)c4)C3)cc2)c1", "note": "(stereo not drawn)", "values": [
      {"measurement": "outcome", "value": "inactive"}
    ]},
    {"compound": "N=c1n(Cc2ccc(Cl)cc2)c2ccccc2n1CC(O)COc1ccccc1", "note": "(stereo not drawn)", "values": [
      {"measurement": "outcome", "value": "inactive"}
    ]},
    {"compound": "CCC(NC(=O)c1cc(COc2ccc(C)nc2)on1)c1ccc(C)cc1", "note": "(stereo not drawn)", "values": [
      {"measurement": "outcome", "value": "inactive"}
    ]},
    {"compound": "Cc1cccc(-c2nnc(SCc3nc4ccccc4[nH]3)n2Cc2ccco2)c1", "values": [
      {"measurement": "outcome", "value": "inactive"}
    ]},
    {"compound": "Cc1ccc(S(=O)(=O)c2ccc([N+](=O)[O-])o2)cc1", "values": [
      {"measurement": "outcome", "value": "inactive"}
    ]},
    {"compound": "CCOC(=O)c1ccc(NC(=O)Cn2nnc(-c3ccccc3C)n2)cc1", "values": [
      {"measurement": "outcome", "value": "inactive"}
    ]}
  ]
}
